Vaccinia mCherry: inhibitors of vaccinia virus infection (mCherry reporter signal). Vaccinia virus mCherry reporter infection, fluorescence. Potency, µM (series often up to 36.5 µM), for the others: at the top dose activity change, negative = inhibition, hits mostly inhibitors. hit rate 0.63% among 310,000. AID 720579; calls by dose curve; tested in A549 cells; note: potency is the fitted concentration of half-maximal effect; nearly all actives have a fitted effect of over 35% in size
Lassa entry inh: Lassa virus entry inhibition. hit rate 1.2% among 300,000. Lassa virus pseudotype entry inhibition, cell reporter. AID 540256. Potency, µM (doses to about 37.9 µM), without a hit: at the top dose activity change, negative = inhibition, actives largely listed as inhibitors; calls by dose curve; tested in HEK293 cells; note: potency is the fitted concentration of half-maximal effect; nearly all actives have a fitted effect of over 50% in size
HCMV inh: inhibitors of human cytomegalovirus. AID 1259415. HFF cells, HCMV-luciferase reporter, 72 h; hits give low values. activity change, negative = inhibition, % at 57.5 µM. hit rate 4.5% among 410,000; in the data active = activity change below about -60%; inconclusive = no clear call, values can overlap the other calls; inactive = above about -39%
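Human foreskin fibroblasts infected with luciferase-reporter HCMV at MOI 1 PFU/cell, compounds at two doses. Luciferase measured 72 h post infection; normalized to buffer-only basal and Salinomycin (10uM) controls.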
Vaccinia Venus: inhibitors of vaccinia virus (Venus reporter) | Vaccinia virus Venus reporter expression, fluorescence | Potency, µM (doses to about 36.5 µM), without a hit: at the top dose activity change, negative = inhibition, hits mostly inhibitors | hit rate 0.46% among 330,000; calls by dose curve; tested in A549 cells; note: potency is the fitted concentration of half-maximal effect; nearly all actives have a fitted effect of over 30% in size
FMDV antiviral: foot and mouth disease virus antiviral activity. FMDV antiviral cell-based qHTS. Potency, µM (titrated, usually from 57.9 µM), without a hit: at the highest dose activity change, negative = inhibition, usual class: inhibitors. hit rate 1.2% among 410,000. AID 1159524; calls by dose curve; tested in HEK293T cells; note: read-out not given here; potency is the fitted concentration of half-maximal effect; nearly all actives have a fitted effect of over 45% in size
MARV entry inh: Marburg virus entry inhibition; Marburg virus pseudotyped entry inhibition, cell reporter; Potency, µM (top dose mostly 37.8 µM), for the others: at the top dose activity change, negative = inhibition, actives largely listed as inhibitors; hit rate 1.8% among 300,000; AID 540276; calls by dose curve; tested in HEK293 cells; note: potency is the fitted concentration of half-maximal effect
* hit, by the source's call; ! = not confirmed by another sample; [ ] = another dose, or the depositor's remark. In the library only some 6.5% were active in any assay of this set; here they are far more common. % is set by controls: 0 for no effect and ±100 for the full control effect.

Results for CCCCCNC(=O)c1cccc(S(=O)(=O)N2CC3(C)CC2CC(C)(C)C3)c1 (configuration not stated) ?
Vaccinia mCherry: inconclusive; Lassa entry inh: 12.6µM*; HCMV inh: -1.6; Vaccinia Venus: inconclusive; FMDV antiviral: 8.4%; MARV entry inh: inconclusive

What do the screens show for `COc1cccc(-c2cc(C(=O)NCc3ccccc3)[nH]n2)c1`?
Vaccinia mCherry: -12.7%; Lassa entry inh: 7.94µM*; HCMV inh: 51.7; Vaccinia Venus: -14.1%; FMDV antiviral: 49.6%

Results for COc1ccc(C2CC(=O)c3c([nH]c(C(=O)OC4CCCCCC4)c3C)C2)cc1OC (configuration not stated) ?
Vaccinia mCherry: -19.1%; Lassa entry inh: 21.0%[46.1 µM]; HCMV inh: -14.8; Vaccinia Venus: -15.8%; FMDV antiviral: -5.9%; MARV entry inh: -6.2%[46.1 µM]

How did COc1cc2c(=O)c(S(=O)(=O)c3ccc(C)cc3)cn(Cc3cccc(C)c3)c2cc1OC do in these assays?
Vaccinia mCherry: -29.4%; Lassa entry inh: inconclusive; HCMV inh: -1.1; Vaccinia Venus: -24.1%; FMDV antiviral: 0.0%; MARV entry inh: inconclusive

How did O=C(C(Br)=Cc1ccccc1)c1ccccc1 do in these assays?
Vaccinia mCherry: inconclusive; Lassa entry inh: inconclusive; HCMV inh: -83.2*; Vaccinia Venus: inconclusive; FMDV antiviral: 25.1µM*; MARV entry inh: 5.01µM*

Results for Cc1ccc(N(Cc2cccs2)C(=O)c2ccc(OC(C)C)cc2)cc1 ?
Vaccinia mCherry: inactive; Lassa entry inh: inconclusive; HCMV inh: -3.2; Vaccinia Venus: -13.7%; FMDV antiviral: 10.9%; MARV entry inh: inconclusive

How did CC(C)Oc1cc(F)ccc1-c1cc(C(=O)NCc2ccccn2)[nH]n1 do in these assays?
Vaccinia mCherry: 0.0%; HCMV inh: -76.2*; Vaccinia Venus: -5.3%; FMDV antiviral: -23.2%

What do the screens show for `NC(=O)Cn1c(=O)n(CCCCCC(=O)NCc2ccccc2)c(=O)c2sccc21`?
Vaccinia mCherry: -7.3%; Lassa entry inh: 5.3%[46.1 µM]; HCMV inh: 2.5; Vaccinia Venus: 1.0%; FMDV antiviral: -0.9%; MARV entry inh: -7.3%[46.1 µM]

How did FC(F)(F)c1nnc2c(Sc3ccc(Cl)cc3)nc3ccccc3n12 do in these assays?
Lassa entry inh: 3.8%; HCMV inh: -102.6*; FMDV antiviral: inconclusive; MARV entry inh: 2.0%

How did Cc1oc2ccc(O)c(CN3CCCCCC3)c2c1C(=O)Nc1cccc(Cl)c1C do in these assays?
Vaccinia mCherry: inconclusive; Lassa entry inh: inconclusive; HCMV inh: -99.7*; Vaccinia Venus: -21.6%; FMDV antiviral: inconclusive; MARV entry inh: inconclusive

How did Cc1ccc(Nc2nc(N)nc(CN3CCN(c4ccccc4)CC3)n2)cc1Cl do in these assays?
Lassa entry inh: -26.0%; HCMV inh: 2.4; FMDV antiviral: -8.6%; MARV entry inh: -41.9%

How did COc1cccc(/C=C2\SC(=S)N(CCC(=O)N3CCCCC3)C2=O)c1 do in these assays?
HCMV inh: inconclusive; FMDV antiviral: 13.0%

What do the screens show for `COc1ccc(NS(=O)(=O)c2cc(NC(=O)c3cccs3)ccc2N2CCCC2)cc1`?
Vaccinia mCherry: -25.6%; Lassa entry inh: inconclusive; HCMV inh: -96.8*; Vaccinia Venus: -13.6%; FMDV antiviral: 79.6%; MARV entry inh: inconclusive

What do the screens show for `Cc1[nH]n(-c2ccccc2)c(=O)c1/C=N/NC(=O)c1cccc(F)c1`?
HCMV inh: -98.1*; FMDV antiviral: -6.1%

Results for COc1ccc(N2CCN(C(=O)CN(C)S(=O)(=O)c3cccs3)CC2)cc1 ?
Vaccinia mCherry: -5.3%; Lassa entry inh: -12.3%; HCMV inh: -99.8*!; Vaccinia Venus: -15.8%; FMDV antiviral: -7.3%; MARV entry inh: 20.8%[46.1 µM]

Results for O=C(NC(=S)N1CCN(c2ccccn2)CC1)c1ccccc1 ?
Vaccinia mCherry: -16.3%; Lassa entry inh: 0.9%; HCMV inh: -19.7; Vaccinia Venus: -8.5%; FMDV antiviral: -21.9%; MARV entry inh: 0.0%

How did Cc1cc(C)c(CN2CCN(C(=O)Cn3cnc(C(=O)Nc4ccc(C)c(C)c4)n3)CC2)c(C)c1 do in these assays?
Vaccinia mCherry: -22.0%; HCMV inh: -101.7*; Vaccinia Venus: inconclusive; FMDV antiviral: inconclusive; MARV entry inh: -3.5%

What do the screens show for `CC(CCO)Nc1nc2c(c(=O)n(C)c(=O)n2C)n1Cc1ccc(Br)cc1` (configuration not stated)?
Vaccinia mCherry: -8.7%; Lassa entry inh: -27.6%[46.1 µM]; HCMV inh: 15.7; Vaccinia Venus: -7.9%; FMDV antiviral: 0.5%; MARV entry inh: -2.0%[46.1 µM]

How did Cc1nc(CC(=O)c2ccc(O)cc2O)cs1 do in these assays?
Lassa entry inh: inconclusive; HCMV inh: 16.5; FMDV antiviral: 43.0%; MARV entry inh: 19.1%

What do the screens show for `O=C(NCCc1ccccc1)c1csc(C(O)Cc2ccc(F)cc2)n1` (configuration not stated)?
HCMV inh: 6.8

Results for O=C1C(NS(=O)(=O)c2ccccc2)=C(N2CCN(c3ccc(F)cc3)CC2)C(=O)c2ccccc21 ?
Vaccinia mCherry: 0.316µM*; HCMV inh: -39.8; Vaccinia Venus: inconclusive; FMDV antiviral: -15.2%

How did O=C(c1cc(-c2ccncc2)nc2ccccc12)N1CCN(c2ccc(N3CCOCC3)nn2)CC1 do in these assays?
Vaccinia mCherry: inactive; Lassa entry inh: 44.0%[14.3 µM]; HCMV inh: 99.4; Vaccinia Venus: -15.8%; FMDV antiviral: -18.4%; MARV entry inh: 14.6µM*

What do the screens show for `O=C(O)c1cccc(-c2nc3ccccc3[nH]2)c1`?
Vaccinia mCherry: -10.3%; Lassa entry inh: 1.41µM*; HCMV inh: 31.9; Vaccinia Venus: -15.7%; FMDV antiviral: inconclusive; MARV entry inh: 0.355µM*

What do the screens show for `COc1cc(OC)c(N(C)C(=O)c2nn(C)c3c2CSc2ccccc2-3)cc1Cl`?
Vaccinia mCherry: -12.4%; Lassa entry inh: 5.0%[46.1 µM]; HCMV inh: 18.3; Vaccinia Venus: -3.4%; FMDV antiviral: 7.4%; MARV entry inh: 3.6%[46.1 µM]

Results for O=C(c1cc(COc2ccc(F)c(F)c2)on1)N1CCN(C2CCCCC2)C(=O)C1 ?
HCMV inh: 33.8; FMDV antiviral: 1.3%

How did CCC(C)NC(=O)CSc1nnc(-c2cc(-c3cccs3)nc3ccccc23)o1 (configuration not stated) do in these assays?
Lassa entry inh: -7.8%; HCMV inh: -19.4; Vaccinia Venus: 2.82µM*; FMDV antiviral: -22.3%; MARV entry inh: -7.2%

Results for Cc1cc(NC(=O)OC(C)(C)C)c(-n2nnnc2C(C(=O)c2ccc3c(c2)OCO3)N2CCCCC2)cc1C (configuration not stated) ?
HCMV inh: -8.3

Results for Cc1c(C(=O)Nc2cccc(F)c2)oc2c1-c1nn(Cc3c(F)cccc3Cl)cc1CC2 ?
Vaccinia mCherry: -21.8%; Lassa entry inh: 17.8%[46.1 µM]; HCMV inh: 2.0; Vaccinia Venus: -8.6%; FMDV antiviral: -5.5%

What do the screens show for `CCCNC(=O)C1CCC(Cn2c(=O)c3sccc3n(CC(=O)NCc3cccc(OC)c3OC)c2=O)CC1` (configuration not stated)?
Vaccinia mCherry: -4.1%; Lassa entry inh: -0.4%[46.1 µM]; HCMV inh: 9.5; Vaccinia Venus: -10.1%; FMDV antiviral: -5.3%; MARV entry inh: -2.8%[46.1 µM]

Results for Cc1ccc(-c2nn(-c3ccc(F)cc3F)c3c2cnc2c(F)cccc23)cc1 ?
Vaccinia mCherry: -2.8%; Lassa entry inh: 9.6%[46.1 µM]; HCMV inh: 20.2; Vaccinia Venus: -10.6%; FMDV antiviral: 5.9%

How did COc1ccc(-c2nc(Cc3ccc(Cl)cc3)no2)cc1OC do in these assays?
Lassa entry inh: 3.98µM*; HCMV inh: -73.5*; Vaccinia Venus: -19.9%; FMDV antiviral: -6.1%; MARV entry inh: -22.0%

Compound activity (PubChem BioAssay)
